Screening data from PubChem.
FMDV antiviral: High Throughput Screening for Foot and Mouth Disease Virus Antivirals. FMDV antiviral cell-based qHTS. Potency, µM (highest dose often 57.9 µM), inactives show at the top dose activity change, negative = inhibition, most hits filed as inhibitors. 1.2% of 410,000 active; calls by dose curve; tested in HEK293T cells; note: read-out not given here; potency is the fitted concentration of half-maximal effect; % is set by controls: 0 for no effect and ±100 for the full control effect; nearly all actives have a fitted effect of over 45% in size
Marburg entry inh: qHTS for inhibitors of binding or entry into cells for Marburg Virus | Marburg virus pseudotyped entry inhibition, cell reporter | Potency, µM (highest dose often 37.8 µM), inactives show at the top dose activity change, negative = inhibition, usual class: inhibitors | 1.8% of 300,000 active | AID 540276, 2011; calls by dose curve; tested in HEK293 cells; note: potency is the fitted concentration of half-maximal effect; % is set by controls: 0 for no effect and ±100 for the full control effect
HCV inh: qHTS Assay for Inhibitors of Hepatitis C Virus (HCV) | Huh7.5.1 HCVcc-Cre infection, luciferase reporter, 44 h | Potency, µM (series often up to 41.8 µM), without a hit: top-dose activity change, negative = inhibition, actives largely listed as inhibitors | 3.4% of 340,000 active | AID 651820, 2012; active = well fitted inhibition curve with a large enough effect; inconclusive = small, poorly fitted or top-dose-only effect, or another doubt; inactive = no such curve, though single readings can be large or run the other way; note: potency is the fitted concentration of half-maximal effect; % is set by controls: 0 for no effect and ±100 for the full control effect
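Compounds are dispensed onto cells plated 4 h earlier at 1,000 per well, with HCVcc-Cre virus (about 0.5 moi) added next. Following 44 h of culture, luminescent signal is measured for 15 sec after 15 min with substrate at room temperature.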
LASV entry inh: qHTS for Inhibitors of binding or entry into cells for Lassa Virus. 1.2% of 300,000 active. AID 540256, 2011. Lassa virus pseudotype entry inhibition, cell reporter. Potency, µM (highest dose often 37.9 µM), inactives show at the top dose activity change, negative = inhibition, most hits filed as inhibitors; calls by dose curve; tested in HEK293 cells; note: potency is the fitted concentration of half-maximal effect; % is set by controls: 0 for no effect and ±100 for the full control effect; nearly all actives have a fitted effect of over 50% in size
HCMV inh: qHTS Assay for inhibitors of the human cytomegalovirus (HCMV); HFF cells, HCMV-luciferase reporter, 72 h; active compounds read low; 4.5% of 410,000 active; activity change, negative = inhibition, % at 57.5 µM; in the data active = activity change below about -60%; inconclusive = no clear call, values can overlap the other calls; inactive = above about -39%; note: % is set by controls: 0 for no effect and ±100 for the full control effect
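Human foreskin fibroblasts infected with luciferase-reporter HCMV at MOI 1 PFU/cell, compounds at two doses. Luciferase measured 72 h post infection; normalized to buffer-only basal and Salinomycin (10uM) controls.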
SARS PLP yeast: qHTS of Yeast-based Assay for SARS-CoV PLP. 0.19% of 330,000 active. S. cerevisiae expressing SARS-CoV PLpro, growth rescue. Potency, µM (highest dose often 32.9 µM), inactives show top-dose activity, positive = growth rescue, actives largely listed as activators; calls by dose curve; note: potency is the fitted concentration of half-maximal effect; 0% is about no effect; nearly all actives have a fitted effect of over 55% in size
An asterisk follows results filed as active; ? = inconclusive; · = no result shown; [ ] = dose if it differs, or a comment. Hits are enriched below; roughly 8% of the tested compounds scored in any of these assays.

SMILES	FMDV antiviral	Marburg entry inh	HCV inh	LASV entry inh	HCMV inh	SARS PLP yeast
CCC(c1nnnn1-c1c(C)cccc1C)N1CCN(C/C=C/c2ccccc2)CC1 (stereo not given)	-15%	·	·	·	-68*	·
NC(=O)c1ncc(C(F)(F)F)cc1Oc1cccnc1	-2%	27%[46.1 µM]	9%	-14%	31	0%
COc1cc2c(cc1OC)[C@@H]1O[C@](CCCCN3C(=O)c4ccccc4C3=O)(C2)Oc2c1c(=O)oc1ccccc21	·	3%[14.2 µM]	·	·	·	·
COc1ccccc1C(=O)N1CCN(c2nc3cc(C)cc(C)c3cc2C#N)CC1	0%	·	·	·	-19	·
Cc1ccc(S(=O)(=O)N2CCCCC2)cc1NC(=O)CCCOc1ccccc1	-10%	-28%[46.1 µM]	10µM*	?	-6	-1%
O=C(N/N=C/c1cn(-c2ccccc2)nc1-c1cc2ccccc2o1)c1ccccc1Br	0%	10µM*	?	?	-3	27%
CN(Cc1ccccc1)c1ccc(-c2nc(-c3ccccn3)no2)cc1[N+](=O)[O-]	5%	11%[46.1 µM]	·	-5%[46.1 µM]	45	·
COc1ccc([C@@H]2[C@@H]3C(=O)N(C(C)(C)C)C(=O)[C@@H]3[C@]3(C)C(=O)N(c4ccccc4)C(=O)N23)cc1	0%	·	21%	·	22	-15%
CN(C)S(=O)(=O)N1CCN(C(=O)N2CCOCC2)CC1	·	-6%	11%	0%	-101*	1%
Cc1c(N2C(=O)/C(=C\C3CC=CCC3)SC2=S)c(=O)n(-c2ccccc2)n1C (stereo not given)	25µM*	?	-13%	3%	40	-2%
CC(=O)c1ccccc1NC(=O)COC(=O)/C(=C/c1ccccc1)n1nnnc1C	22µM*	?	-3%	?	0	-4%
Cc1cc(NC(=O)CCNS(=O)(=O)c2cccc3nsnc23)ccc1Br	8%	17%[46.1 µM]	·	5%[46.1 µM]	7	·
COc1ccccc1N(C)S(=O)(=O)c1ccc(C(=O)N(C)Cc2ccc(OC(F)F)cc2)cc1	35µM*	11µM*	4µM*	?	-39	5%
CCn1c(=NC(=O)CCS(=O)(=O)c2ccccc2)sc2cccc(OC)c21	20µM*	?	·	?	-74*	0%
COc1ccc(CNC(=O)CSCc2cnn(-c3ccccc3)c2-n2cccc2)cc1	?	-3%	-9%	-27%	3	-11%
O=C(/C=C/c1ccc2c(c1)OCO2)Nc1nc(-c2ccccc2)cs1	14µM*	?	6.3µM*	-27%	?	4%
O=C(CN(CCO)c1ccccc1)Nc1ccc(Cl)c(S(=O)(=O)N2CCOCC2)c1	4%	-3%[46.1 µM]	-1%	-3%[46.1 µM]	?	0%
c1ccc2c(c1)nc(NCc1ccc3c(c1)OCO3)n2CCN1CCOCC1	-17%	-10%	31%	7%	-7	-1%
O=C(c1ccccc1Cl)N1N=C(c2ccc(Br)cc2)CC1c1nc2ccccc2[nH]1 (stereo not given)	-2%	?	11µM*	?	-10	-30%
COc1ccc(Nc2nccc3[nH]c(-c4cccc(F)c4)cc23)cc1	·	·	·	·	-34	·
CC(C)[C@@H](OCc1ccccc1)[C@H](C)C=NO[C@H](C)c1cn([C@@H]2COC[C@@H]2O)nn1	·	-6%[14.2 µM]	·	·	·	·
Cc1onc(-c2ccccc2Cl)c1C(=O)N(Cc1nc(-c2ccccc2)no1)C1CCCCC1	-4%	?	11µM*	?	-27	-3%
Cc1nc2cc(NC(=O)[C@@H]3C[C@@H](Sc4ccccn4)CN3Cc3ccccc3F)ccc2s1	10%	·	·	·	·	·
Cc1ccc(NCSc2ccc(Cl)cc2)cc1	28%	9%[46.1 µM]	10µM*	20%[46.1 µM]	52	·
COc1cc(/C=C2\SC(c3ccc(C)cc3)=NC2=O)cc(OC)c1O	17%	-18%	-2%	3%	-75*	-6%
SMILES	FMDV antiviral	Marburg entry inh	HCV inh	LASV entry inh	HCMV inh	SARS PLP yeast
O=C(COC(=O)c1cc([N+](=O)[O-])ccc1N1CCCC1)Nc1ccccc1OC(F)F	?	-4%	13µM*	-4%	-9	-1%
COc1ccc(CCNC(=O)C(C)n2nc(C)c3c(C)n(-c4ccc(C)cc4)nc3c2=O)c(OC)c1 (stereo not given)	?	?	3.2µM*	?	-98*	-1%
Cc1ccc(NC(=O)C2CCN(S(=O)(=O)c3c(C)noc3/C=C/c3ccco3)CC2)cc1C	?	7%[46.1 µM]	·	0%[46.1 µM]	?	·
Oc1ccc(N=Nc2ccc3c(c2)OCCO3)c2cccnc12	?	?	?	?	-98*	-7%
O=C(CCCN1C(=O)c2cccc3cccc(c23)C1=O)N1CCN(c2ccccc2O)CC1	-23%	?	-20%	7.9µM*	2	-7%
CC(C)(C)c1ccc(C(=O)N2CCC(c3noc(-c4ccc(S(=O)(=O)N5CCCC5)cc4)n3)CC2)cc1	-24%	-19%[46.1 µM]	·	0%[46.1 µM]	6	·
CCOc1ccc(NC(=O)c2cc(S(=O)(=O)NC3CCCC3)ccc2F)cc1	14%	·	·	-1%[46.1 µM]	-61*	·
O=C(N[C@@H](Cc1ccccc1)C(=O)OCc1ccccc1)c1nc[nH]c1C(=O)N1CCNCC1	-3%	·	27%	·	-84*	-2%
CC1CN=C(c2cc(Cl)c(N)c(Cl)c2)c2c3ccc(C(F)(F)F)cc3nn21 (stereo not given)	·	·	·	·	63	·
COc1ccc(C(=O)Nc2ccc(C)cn2)c(OC)c1	1.8µM*	1µM*	10µM*	0.65µM*	-76*	-21%
c1ccc(-c2nc(NCC3CCCO3)c3ccccc3n2)nc1 (stereo not given)	-29%	?	?	?	-97*	0%
Cc1ccccc1NC(=O)CN1C(=O)CCn2nc(-c3cccn3C)cc21	-14%	·	·	5%[46.1 µM]	24	·
Cc1cccc(-c2nc(S(=O)(=O)c3ccc(Cl)cc3)c(N3CCCCCC3)o2)c1	-14%	?	·	-1%[46.1 µM]	-5	·
Cc1ccccc1NS(=O)(=O)c1ccc(F)cc1	-11%	13%	10%	-10%	84	21%
Cc1ccc(-c2c(C)n3c4c(=O)n(C)c(=O)n(C)c4nc3n2CCO)cc1	18µM*	·	·	?	?	·
O=C(Nc1ccccc1F)N1CC(=O)N2[C@H](CO)[C@@H](c3ccc(Br)cc3)[C@@H]2C1	·	·	·	·	1	·
COc1ccc(CNC(=O)C2CCN(S(=O)(=O)c3cn(C)cn3)CC2)cc1	-14%	·	·	15%[46.1 µM]	-15	·
COc1ccccc1CNC(=O)CC(c1ccc(OC)c(OC)c1)N1Cc2ccccc2C1=O (stereo not given)	54%	·	·	4%[46.1 µM]	8	·
Cc1ccccc1NC(=O)c1ccc(-c2ccc(Cl)cc2Cl)o1	6%	-10%[46.1 µM]	13µM*	8%	-11	-18%
CC1=Nc2cc(C(=O)NC3CCCC3)ccc2Sc2ccc(Cl)cc21	-25%	·	·	?	-72*	·
COc1ccc(S(=O)(=O)NCc2ccncc2)cc1NC(=O)c1ccccc1	-19%	?	-3%	-5%	-79*	3%
C=C(C)c1cccc(C(C)(C)NC(=O)Nc2nnc(C(C)C)s2)c1	?	·	?	·	-101*	0%
O=c1c2ccccc2nc(/C=C/c2ccc(Cl)cc2)n1CCO	-25%	-22%	?	?	?	-3%
COCC=CC1=CC2=CC(=O)C(C)(OC(=O)c3cnc4ccccc4n3)C(=O)C2=CN1CC1CC1 (stereo not given)	·	58%[14.2 µM]	·	·	·	·
